This note sets out measurements from PubChem BioAssay (EPA / NIEHS).

Assay [1] has as its target Paired box protein Pax-6 (Homo sapiens) (UniProt P26367). Briefly: ATG_Pax6_CIS: Attagene CIS-FACTORIAL HepG2 Assay for human Paired Box 6 (PAX6) (AID 2282956). Particulars: HepG2 CIS-FACTORIAL PAX6 reporter transcription, RNA readout; actives raise or lower the signal. The procedure, abridged: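 HepG2 cells transiently transfected with multiplexed cis-promoter reporter units (endogenous TF activity) were dosed for 24 h. Reporter mRNA was quantified by RT-PCR, 6-FAM labeling, HpaI digestion and capillary electrophoresis; bidirectional fitting versus DMSO baseline.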

Assay [2] is described as follows: ATG_PPRE_CIS: Attagene CIS-FACTORIAL HepG2 Assay for human Peroxisome Proliferator-activated Response Element (PPRE) (AID 2282958). Particulars: HepG2 PPRE cis-element reporter, Attagene transcription factor profiling; actives raise or lower the signal. A digest of the protocol: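 Read-out: fluorescent reporter mRNA fragments resolved by capillary electrophoresis after RT-PCR. HepG2 cells carried transiently transfected PPRE-driven cis reporter constructs and were dosed for 24 h; gain or loss of signal fitted relative to DMSO.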

Assay [3] is described as follows: ATG_RORE_CIS: Attagene CIS-FACTORIAL HepG2 Assay for human RAR-related Orphan Receptor Element (RORE) (AID 2282959). To be noted: HepG2 Attagene cis-factorial RORE reporter, mRNA; actives raise or lower the signal. The procedure, abridged:
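Readout: fluorescent reporter mRNA by RT-PCR plus capillary electrophoresis, 24 h after dosing transfected HepG2 cells. Endogenous transcription factor activity on a cis promoter element is measured. Gain or loss of signal fitted against DMSO.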

The nature of assay [4]: ATG_Sox_CIS: Attagene CIS-FACTORIAL HepG2 Assay for human SRY-box transcription factor (SOX) (AID 2282960). To be noted: HepG2 Attagene cis-factorial SOX reporter, mRNA; actives raise or lower the signal. A digest of the protocol: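 Read-out: fluorescent RT-PCR products of SOX1-linked reporter transcripts resolved by capillary electrophoresis, fitted bidirectionally against DMSO. Transiently transfected HepG2 cells, 24 h after chemical exposure, endogenous transcription factor activity.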

Assay [5] deals with Transcription factor Sp1 (Homo sapiens) (UniProt P08047). In words: ATG_Sp1_CIS: Attagene CIS-FACTORIAL HepG2 Assay for human Specificity Protein 1 (Sp1) (AID 2282961). To be noted: HepG2 Sp1 cis-reporter transcription, actives raise or lower the signal. The procedure, abridged:
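Read-out: fluorescence of 6-FAM-labeled, HpaI-digested RT-PCR products separated by capillary electrophoresis. HepG2 cells carried transfected cis-element reporter units and were exposed to chemicals for 24 h; gain or loss of signal fitted relative to DMSO.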

Assay [6] is described as follows: ATG_SREBP_CIS: Attagene CIS-FACTORIAL HepG2 Assay for human Sterol Regulatory Element Binding (SREBP) (AID 2282962). To be noted: HepG2 Attagene cis-factorial SREBP reporter, mRNA; actives raise or lower the signal. The procedure, abridged: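 HepG2 cells transiently transfected with multiplexed cis-element reporter units report endogenous transcription factor activity. After 24 h of chemical exposure, reporter mRNA was quantified by RT-PCR, 6-FAM labelling, HpaI digestion and capillary electrophoresis; bidirectional fits used DMSO as baseline.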

Assay [7] addresses Signal transducer and activator of transcription 3 (Homo sapiens) (UniProt P40763). In words: ATG_STAT3_CIS: Attagene CIS-FACTORIAL HepG2 Assay for human Signal Transducer and Activator of Transcription 3 (STAT3) (AID 2282963). Particulars: HepG2, Attagene cis-factorial STAT3 reporter transcription; actives raise or lower the signal. A digest of the protocol: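 Values derive from bidirectional fits relative to DMSO of reporter mRNA levels, measured by RT-PCR with capillary electrophoresis, in HepG2 cells carrying transiently transfected cis-regulated reporter units and exposed 24 h.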

Assay [8] in a line: ATG_TA_CIS: Attagene CIS-FACTORIAL HepG2 Assay for human TA Basal Promoter (AID 2282964). To be noted: HepG2 Attagene CIS-factorial TA basal promoter reporter; actives raise or lower the signal. A digest of the protocol: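 Read-out: fluorescent reporter-transcript fragments resolved by capillary electrophoresis after RT-PCR and HpaI digestion. Source: HepG2 cells carrying transiently transfected multi-reporter cis constructs, treated 24 h. Endpoint fitted bidirectionally relative to DMSO.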

Assay [9] in a line: ATG_TCF_b_cat_CIS: Attagene CIS-FACTORIAL HepG2 Assay for human T-Cell-Factor with beta-catenin (TCF/b-cat) (AID 2282965). Particulars: HepG2 TCF/beta-catenin cis-reporter transcription, actives raise or lower the signal. The procedure, abridged:
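HepG2, transient MRTU transfection, cis-element-driven reporters (endogenous TFs). 24 h compound exposure. Readout: reporter mRNA by RT-PCR + 6-FAM primer extension, HpaI digest, capillary electrophoresis. Gain/loss fit vs DMSO baseline.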

Assay [10] is described as follows: ATG_TAL_CIS: Attagene CIS-FACTORIAL HepG2 Assay for human TAL Basal Promoter (AID 2282966).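 Note: background control endpoint measuring basal TAL promoter reporter mRNA not a specific factor.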 Particulars: HepG2 Attagene cis-factorial TAL promoter reporter; actives raise or lower the signal. A digest of the protocol:
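Fluorescence of labelled reporter cDNA fragments, resolved by capillary electrophoresis, gave the readout. Human HepG2 liver cells carried transiently transfected cis-element reporter units and were treated for 24 hours; activity was fitted bidirectionally against DMSO.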

The nature of assay [11]: ATG_TGFb_CIS: Attagene CIS-FACTORIAL HepG2 Assay for human Transforming Growth Factor (TGF) (AID 2282967). To be noted: HepG2 Attagene CIS TGFb reporter, mRNA transcription; actives raise or lower the signal. A digest of the protocol: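 Transient MRTU transfection of HepG2 (FuGene 6). Dose 24 h. TriZol RNA, oligo(dT) RT, PCR, 6-FAM primer extension, HpaI cut, CE. Bidirectional fit, DMSO = baseline.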

The target of assay [12] is X-box-binding protein 1 (Homo sapiens) (UniProt P17861). Briefly: ATG_Xbp1_CIS: Attagene CIS-FACTORIAL HepG2 Assay for human X-box Binding Protein 1 (XBP1) (AID 2282972). To be noted: HepG2 XBP1 cis-element reporter, Attagene multiplex; actives raise or lower the signal. The procedure, abridged: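 HepG2 cells transiently transfected with cis-regulated multiple reporter transcription units; endogenous transcription factor activity measured 24 hours after chemical dosing. Reporter mRNA quantified by RT-PCR, 6-FAM primer extension, HpaI digestion and capillary electrophoresis; bidirectional fitting versus DMSO.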

A short description of assay [13]: ATG_VDRE_CIS: Attagene CIS-FACTORIAL HepG2 Assay for human Vitamin D Receptor Element (VDRE) (AID 2282968). Particulars: HepG2 VDRE cis-reporter transcription, actives raise or lower the signal. The procedure, abridged:
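Cell-based multiplexed reporter format in human liver HepG2 cells, 24 h post-dose. Fluorescence from capillary electrophoresis of reporter cDNA gives the signal, with DMSO as negative control and baseline.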

The target in assay [14] is Nuclear receptor subfamily 1 group I member 3 (Homo sapiens) (UniProt Q14994). Briefly: ATG_CAR_TRANS: Attagene TRANS-FACTORIAL HepG2 Assay for human Constitutive Androstane Receptor (CAR) (AID 2282969; active = hit-call score of the fitted dose curve at least 0.9, where 1 is the maximum;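 note: activators raise reporter mRNA above DMSO so AC50 marks induction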). Particulars: HepG2 Attagene TRANS-FACTORIAL CAR reporter. The procedure, abridged:
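HepG2 cells transiently transfected with GAL4-UAS reporter units; TRANS format reads activity of exogenous chimeric NR-Gal4 protein. After 24 h dosing, reporter mRNA quantified by RT-PCR, 6-FAM labelling and capillary electrophoresis; gain of signal fitted against DMSO.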

Assay [15] concerns the target Estrogen receptor (Homo sapiens) (UniProt P03372). Briefly: ATG_ERa_TRANS: Attagene TRANS-FACTORIAL HepG2 Assay for human Estrogen Receptor alpha (ERa) (AID 2282970; active = hit-call score of the fitted dose curve at least 0.9, where 1 is the maximum). To be noted: HepG2 Attagene TRANS ERa GAL4 reporter, mRNA. The procedure, abridged: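 Human liver HepG2, transient transfection of multiple GAL4-UAS reporter units; TRANS format (exogenous NR-Gal4 chimera). 24 h dosing. Readout: reporter mRNA, RT-PCR, 6-FAM primer extension, HpaI digest, capillary electrophoresis. Positive direction vs DMSO.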

Assay [16] has as its target Steroid hormone receptor ERR1 (Homo sapiens) (UniProt P11474). Briefly: ATG_ERRa_TRANS: Attagene TRANS-FACTORIAL HepG2 Assay for human Estrogen-Related Receptor alpha (ERRa) (AID 2282971; active = hit-call score of the fitted dose curve at least 0.9, where 1 is the maximum). Particulars: HepG2 Attagene TRANS reporter, ERRa transactivation. The procedure, abridged: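 Reporter transcript induction was quantified by RT-PCR and capillary electrophoresis of FAM-labelled, HpaI-cut products after 24 h treatment of HepG2 cells carrying transiently transfected GAL4-UAS reporter units and an exogenous ERRa-Gal4 fusion; activity scored as increase over DMSO.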

The nature of assay [17]: ATG_GAL4_TRANS: Attagene TRANS-FACTORIAL HepG2 Assay for GAL4 (Internal Marker) (AID 2282976; active = hit-call score of the fitted dose curve at least 0.9, where 1 is the maximum). Particulars: HepG2 Attagene TRANS GAL4 internal marker reporter. A digest of the protocol: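 First, HepG2 cells were transfected with reporter units under GAL4-UAS control. Next, they were treated with chemical for 24 h. Finally, RNA was reverse-transcribed, PCR-amplified, FAM-labelled and resolved by capillary electrophoresis, with induction scored against DMSO.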

The nature of assay [18]: ATG_M_19_TRANS: Attagene TRANS-FACTORIAL HepG2 Assay for M19 Transcription Factor (Internal Marker) (AID 2282974; active = hit-call score of the fitted dose curve at least 0.9, where 1 is the maximum). To be noted: HepG2 Attagene TRANS-FACTORIAL M19 internal marker reporter. The procedure, abridged:
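24 h chemical exposure of transiently transfected HepG2 (MRTU library). RNA → oligo(dT) RT → PCR → 6-FAM labelling → HpaI cut → CE fluorescence. Positive-direction fit vs DMSO baseline; background internal-marker readout.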

Assay [19] has as its target Estrogen-related receptor gamma (Homo sapiens) (UniProt P62508). Briefly: ATG_ERRg_TRANS: Attagene TRANS-FACTORIAL HepG2 Assay for human Estrogen-Related Receptor gamma (ERRg) (AID 2282977; active = hit-call score of the fitted dose curve at least 0.9, where 1 is the maximum;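 note: hits increase reporter signal over DMSO so potencies reflect activators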). To be noted: HepG2 Attagene TRANS reporter, ERRg transactivation. The procedure, abridged:
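Transient HepG2 transfectants, 24 h compound exposure, GAL4-UAS reporter mRNA by RT-PCR/6-FAM labelling/capillary electrophoresis; positive direction vs DMSO.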

Each structure is given as a SMILES string. Results filed as inconclusive are left out. Activity calls are given as the source filed them. Rule for the calls, unless noted: active = hit-call score of the fitted dose curve at least 0.9, where 1 is the maximum; inactive = score below 0.9.

Transcription factor Sp1 (Homo sapiens), sequence (P08047 whole entry, looked up): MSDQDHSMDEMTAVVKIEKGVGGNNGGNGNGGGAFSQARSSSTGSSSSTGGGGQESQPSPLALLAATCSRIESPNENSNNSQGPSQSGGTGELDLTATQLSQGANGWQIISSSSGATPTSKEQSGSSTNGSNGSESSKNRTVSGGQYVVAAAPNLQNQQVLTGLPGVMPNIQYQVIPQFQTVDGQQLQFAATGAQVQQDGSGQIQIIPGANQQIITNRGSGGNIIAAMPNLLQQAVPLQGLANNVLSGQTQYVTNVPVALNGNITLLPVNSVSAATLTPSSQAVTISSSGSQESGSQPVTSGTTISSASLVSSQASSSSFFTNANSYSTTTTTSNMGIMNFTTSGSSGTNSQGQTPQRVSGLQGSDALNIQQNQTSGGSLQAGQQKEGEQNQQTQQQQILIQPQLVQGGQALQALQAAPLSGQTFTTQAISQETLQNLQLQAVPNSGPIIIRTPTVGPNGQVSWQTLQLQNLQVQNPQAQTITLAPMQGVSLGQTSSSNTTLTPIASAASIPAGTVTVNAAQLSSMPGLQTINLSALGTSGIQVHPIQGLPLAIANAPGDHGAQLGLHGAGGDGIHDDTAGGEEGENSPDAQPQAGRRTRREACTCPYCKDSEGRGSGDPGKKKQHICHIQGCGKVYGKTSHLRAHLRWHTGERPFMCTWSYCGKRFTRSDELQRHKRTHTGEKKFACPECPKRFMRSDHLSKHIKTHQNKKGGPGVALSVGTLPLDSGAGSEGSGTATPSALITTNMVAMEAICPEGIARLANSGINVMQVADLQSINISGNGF
Estrogen receptor (Homo sapiens), sequence (P03372 whole entry, looked up, the tested form may be a part): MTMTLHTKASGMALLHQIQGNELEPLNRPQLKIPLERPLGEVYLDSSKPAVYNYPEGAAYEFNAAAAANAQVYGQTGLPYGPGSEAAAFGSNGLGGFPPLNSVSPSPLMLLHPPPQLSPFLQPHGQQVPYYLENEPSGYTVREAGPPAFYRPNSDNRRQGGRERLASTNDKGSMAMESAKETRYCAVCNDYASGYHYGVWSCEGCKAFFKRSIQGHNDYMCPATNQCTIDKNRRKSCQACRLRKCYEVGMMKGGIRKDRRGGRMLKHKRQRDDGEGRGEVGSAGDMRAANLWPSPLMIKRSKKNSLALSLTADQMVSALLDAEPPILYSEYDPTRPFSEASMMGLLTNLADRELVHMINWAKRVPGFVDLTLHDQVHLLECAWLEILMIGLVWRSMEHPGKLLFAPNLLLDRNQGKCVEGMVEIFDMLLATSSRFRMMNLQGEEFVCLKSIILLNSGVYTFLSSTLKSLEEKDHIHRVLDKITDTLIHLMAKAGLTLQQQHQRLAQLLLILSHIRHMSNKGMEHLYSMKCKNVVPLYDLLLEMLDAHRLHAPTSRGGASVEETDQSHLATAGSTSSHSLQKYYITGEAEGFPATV
Nuclear receptor subfamily 1 group I member 3 (Homo sapiens), sequence (Q14994 whole entry, looked up, the tested form may be a part): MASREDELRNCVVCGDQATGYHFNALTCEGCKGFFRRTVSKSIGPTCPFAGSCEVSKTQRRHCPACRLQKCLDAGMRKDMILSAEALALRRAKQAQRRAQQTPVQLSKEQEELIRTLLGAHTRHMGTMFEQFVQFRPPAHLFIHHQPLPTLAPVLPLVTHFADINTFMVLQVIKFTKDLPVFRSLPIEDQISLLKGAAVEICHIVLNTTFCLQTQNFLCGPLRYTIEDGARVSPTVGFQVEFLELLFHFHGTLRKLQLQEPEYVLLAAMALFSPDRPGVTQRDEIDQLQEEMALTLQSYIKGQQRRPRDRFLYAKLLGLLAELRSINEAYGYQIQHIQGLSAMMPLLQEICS
Signal transducer and activator of transcription 3 (Homo sapiens), sequence (P40763 whole entry, looked up): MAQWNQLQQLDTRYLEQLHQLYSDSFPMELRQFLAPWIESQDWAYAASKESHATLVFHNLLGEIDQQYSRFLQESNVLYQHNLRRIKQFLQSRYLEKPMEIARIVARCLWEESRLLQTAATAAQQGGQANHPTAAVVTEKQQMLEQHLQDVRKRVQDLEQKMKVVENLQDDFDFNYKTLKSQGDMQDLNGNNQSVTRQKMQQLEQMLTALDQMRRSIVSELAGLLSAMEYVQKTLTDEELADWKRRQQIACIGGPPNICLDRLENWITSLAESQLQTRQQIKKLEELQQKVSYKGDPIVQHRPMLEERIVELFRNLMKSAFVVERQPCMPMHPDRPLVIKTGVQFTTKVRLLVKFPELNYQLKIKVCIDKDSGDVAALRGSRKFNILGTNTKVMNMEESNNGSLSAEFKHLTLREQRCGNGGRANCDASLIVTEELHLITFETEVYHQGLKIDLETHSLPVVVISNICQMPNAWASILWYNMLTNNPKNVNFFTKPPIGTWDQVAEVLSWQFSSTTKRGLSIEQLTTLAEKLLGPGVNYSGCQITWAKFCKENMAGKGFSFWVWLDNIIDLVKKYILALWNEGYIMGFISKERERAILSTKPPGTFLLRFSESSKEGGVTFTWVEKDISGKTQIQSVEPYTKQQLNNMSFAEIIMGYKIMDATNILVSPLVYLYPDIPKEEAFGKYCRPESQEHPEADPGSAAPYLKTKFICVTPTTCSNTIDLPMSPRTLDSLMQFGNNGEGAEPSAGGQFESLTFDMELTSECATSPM
Paired box protein Pax-6 (Homo sapiens), sequence (P26367 whole entry, looked up): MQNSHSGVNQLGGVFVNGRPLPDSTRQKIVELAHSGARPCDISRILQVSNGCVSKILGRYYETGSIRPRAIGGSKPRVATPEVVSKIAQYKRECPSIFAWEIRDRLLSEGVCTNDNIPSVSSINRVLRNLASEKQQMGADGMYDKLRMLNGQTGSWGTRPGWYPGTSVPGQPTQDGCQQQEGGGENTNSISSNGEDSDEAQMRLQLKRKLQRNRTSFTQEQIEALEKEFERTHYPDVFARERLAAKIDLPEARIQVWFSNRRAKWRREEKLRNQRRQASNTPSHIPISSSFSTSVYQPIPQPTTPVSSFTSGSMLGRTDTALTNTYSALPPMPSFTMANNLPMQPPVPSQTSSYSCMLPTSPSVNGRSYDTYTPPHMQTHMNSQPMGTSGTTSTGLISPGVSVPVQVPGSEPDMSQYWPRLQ
X-box-binding protein 1 (Homo sapiens), sequence (P17861 whole entry, looked up): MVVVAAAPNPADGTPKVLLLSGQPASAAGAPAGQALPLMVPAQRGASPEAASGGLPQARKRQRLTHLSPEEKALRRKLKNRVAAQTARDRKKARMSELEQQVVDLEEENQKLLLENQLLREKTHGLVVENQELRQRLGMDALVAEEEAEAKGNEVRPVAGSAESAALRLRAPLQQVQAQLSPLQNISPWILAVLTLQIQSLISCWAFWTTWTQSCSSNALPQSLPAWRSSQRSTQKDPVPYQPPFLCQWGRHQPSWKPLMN
Steroid hormone receptor ERR1 (Homo sapiens), sequence (P11474 whole entry, looked up, the tested form may be a part): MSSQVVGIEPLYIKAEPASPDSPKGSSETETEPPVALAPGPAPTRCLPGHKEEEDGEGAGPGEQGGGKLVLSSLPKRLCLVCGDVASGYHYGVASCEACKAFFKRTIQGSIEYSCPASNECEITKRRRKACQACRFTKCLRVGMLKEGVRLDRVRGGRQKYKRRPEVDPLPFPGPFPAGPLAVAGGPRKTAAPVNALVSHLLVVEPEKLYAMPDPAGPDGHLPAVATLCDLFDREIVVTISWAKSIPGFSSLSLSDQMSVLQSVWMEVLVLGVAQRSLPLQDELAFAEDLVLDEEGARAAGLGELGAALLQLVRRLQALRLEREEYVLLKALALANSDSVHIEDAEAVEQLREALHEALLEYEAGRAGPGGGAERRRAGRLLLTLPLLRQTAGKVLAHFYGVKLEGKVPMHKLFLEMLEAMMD
Estrogen-related receptor gamma (Homo sapiens), sequence (P62508 whole entry, looked up, the tested form may be a part): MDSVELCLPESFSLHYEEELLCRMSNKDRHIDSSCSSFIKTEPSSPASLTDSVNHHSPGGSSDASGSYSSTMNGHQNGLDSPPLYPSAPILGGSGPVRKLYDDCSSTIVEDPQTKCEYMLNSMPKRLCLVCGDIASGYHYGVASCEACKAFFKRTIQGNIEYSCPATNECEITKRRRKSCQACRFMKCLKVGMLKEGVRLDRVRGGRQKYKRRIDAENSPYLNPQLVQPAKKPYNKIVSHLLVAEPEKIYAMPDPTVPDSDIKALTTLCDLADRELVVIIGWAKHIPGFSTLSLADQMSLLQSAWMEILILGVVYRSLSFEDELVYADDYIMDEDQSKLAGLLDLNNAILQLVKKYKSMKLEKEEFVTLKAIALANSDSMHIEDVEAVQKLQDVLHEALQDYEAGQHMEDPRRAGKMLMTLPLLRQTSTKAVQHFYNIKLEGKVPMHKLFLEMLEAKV

Consider `O=C1Nc2ccccc2C1(c1ccc(O)cc1)c1ccc(O)cc1`, for which the AC50 in [1] is 70.7 µM (active); in assay [4], 63.9 µM (active); in assay [6], 27.2 µM (active); in [8], 61.7 µM (active); in assay [9], 40.9 µM (active); in assay [12], 48.8 µM (active). Moreover, the compound was called inactive in assay [2], in assay [3], in assay [5], in assay [7], in assay [10] and in [11].
Consider `CCCCCCCOC(=O)CCC`, for which the compound was classed as inactive in assay [1], in [2], in assay [3], in [4], in assay [6] and in assay [7]. Further, the compound was classed as inactive in assay [8], in [9], in [10], in [13], in assay [14] and in [15]. Besides, the outcome in [16], in assay [12] and in [17] was inactive.
Regarding `O=c1n(CCO)c(=O)n(CCO)c(=O)n1CCO`, the compound was called inactive in assay [1], in assay [2], in assay [3], in [4], in [5] and in [6]. The compound was called inactive in assay [7], in [8], in [9], in [10], in assay [11] and in assay [13]. Moreover, the outcome in assay [14], in assay [12], in assay [18] and in assay [17] was inactive.
As to `O=C1c2cccc(O)c2C(=O)c2c(O)cc(CO)cc21`, the compound was called inactive in assay [1], in assay [3], in [4], in assay [5], in assay [7] and in [8]. Further, the outcome in assay [9], in assay [10], in assay [11], in assay [13], in assay [14] and in assay [16] was inactive. Further, the result in assay [12], in [18] and in assay [19] was inactive. Moreover, the AC50 in [15] is 5.81 µM (active).
Consider `C=C[Si](OC(C)=O)(OC(C)=O)OC(C)=O`, for which the compound was classed as inactive in [1], in assay [2], in assay [3], in assay [4], in assay [6] and in assay [7]. Also, the compound was called inactive in assay [10], in [11], in assay [14], in assay [12], in [18] and in assay [17].
Turning to `COC(=O)/C=C/C(C)=C\C=C\C(C)=C\C=C\C=C(C)\C=C\C=C(C)\C=C\C(=O)O`, the compound was classed as inactive in assay [1], in [2], in [3], in assay [4], in assay [5] and in [6]. Moreover, the call in [7], in [8], in [9], in [10], in assay [13] and in assay [12] was inactive. The outcome in [19] was inactive.
As for `COc1c2ccoc2cc2oc(=O)ccc12`, the call in [1], in assay [3], in [4], in [5], in assay [6] and in [7] was inactive. For the same compound, the outcome in [8], in [9], in assay [10], in [11], in assay [13] and in assay [15] was inactive. Also, the result in [12] was inactive.
As to `O=C1CCCC(=O)O1`, the result in assay [1], in assay [2], in assay [3], in assay [4], in [5] and in assay [6] was inactive. Further, the result in assay [7], in assay [8], in [9], in [10], in assay [11] and in [14] was inactive. Also, the compound was called inactive in assay [12] and in [18].
On to `O=C(Nc1cccc(C(F)(F)F)c1)c1cc(Br)cc(Br)c1O`, for which the AC50 in [1] is 78.9 µM (active); in assay [3] it was 2.29 µM (active); in assay [4], 79.3 µM (active); in [5] it was 100 µM (active); in assay [6], 21.5 µM (active); in assay [8], 43.9 µM (active). In addition, the AC50 in [9] is 128 µM (active); in [10], 145 µM (active); in assay [13], 2.18 µM (active). Also, the compound was classed as inactive in [2], in assay [7], in assay [11] and in assay [17].

One may read the AC50 as the midpoint of the concentration-response curve, whichever way the signal moves.
